An excerpt weighted towards active compounds, which were near 6.7% of everything screened.
T cruzi growth-1: T. cruzi intracellular proliferation inhibitors, primary screen, cell-based, beta-gal Tulahuen parasites, NIH3T3 host, luminescence; T. cruzi beta-gal in NIH3T3, GalScreen luminescence, 90 h; inhibition, % at 8.34 µM; 5.9% of 77,000 active; AID 624255, 2012;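 active = mean inhibition above about 93%, with at least 55% of replicates each passing it, limit read from the data, passing the limit was not always enough; inconclusive = only one of those two conditions holds; inactive = neither condition holds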
Pf Dd2 inh: P. falciparum Dd2 growth inhibitors, primary screen, SYBR Green fluorescence, single dose replicates; 72 h; stronger effect = lower value; activity change, % at 10 µM; 2.3% of 94,000 active; AID 1159554, 2015; in the data active = activity change below about -80%; inconclusive = no clear call, values can overlap the other calls
C diff HTS: C. difficile growth inhibitors, primary screen, HTS | Clostridium difficile clinical isolate growth, OD600, 24 h; stronger effect = lower value | 0.25% of 86,000 active | growth activity, negative = inhibition, % at 16 µg/mL (by protocol);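 active = mean growth activity at or below -80% and every replicate also at or below -80%; inconclusive = mean at or below -80% but some replicate above -80%; inactive = mean growth activity above -80%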
T cruzi growth-2: T. cruzi intracellular proliferation inhibitors, confirmation, cell-based, NIH3T3 host, beta-gal parasite, luminescence, cherry-pick. T. cruzi beta-gal in NIH3T3, GalScreen luminescence, 90 h. shares compounds with T cruzi growth-1. AID 651739, 2012. inhibition, % at 8.35 µM. 72% of 5,600 active;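 active = mean replicate inhibition above about 95% and at least 55% of replicates individually reaching it, limit read from the data; inconclusive = only one of the two criteria is met; inactive = neither criterion is met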
T cruzi growth-3: inhibitors of intracellular T. cruzi replication, confirmation, NIH3T3 host cells, beta-gal parasites, cherry-pick, set 2. 21% of 5,600 active. shares compounds with T cruzi growth-1. inhibition, % at 2.09 µM. T. cruzi beta-gal in NIH3T3, GalScreen luminescence, 90 h. AID 651740, 2012;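 active = mean inhibition above about 95%, with at least 55% of replicates also reaching it, limit read from the data; inconclusive = meets just one of the two conditions; inactive = meets neither condition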
NIH3T3 tox: cytotoxicity in mouse NIH/3T3 fibroblasts, confirmation, cytotoxicity control for T. cruzi proliferation inhibitor project, cell-based, cherry-pick, single point; NIH/3T3 viability, CellTiter-Glo ATP luminescence, 90 h; 14% of 5,600 active; AID 651742, 2012; shares compounds with T cruzi growth-1; cytotoxicity (signal decrease), % at 8.35 µM;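 active = mean signal decrease across replicates above about 35% based on untreated-well scatter, with enough replicates individually passing, limit read from the data; inconclusive = no rule stated though some were filed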
3T3 cytotox 2: NIH/3T3 fibroblast cytotoxicity, confirmation, cytotoxicity control, cell-based, cherry-pick, single point, set 2 | shares compounds with T cruzi growth-1 | NIH/3T3 viability, CellTiter-Glo ATP luminescence, 90 h | inhibition, % at 24.9 µM | 56% of 5,600 active | AID 651744, 2012;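 active = mean loss of cell viability signal at or above a set limit, and enough replicates individually reaching it; inconclusive = meets only the mean limit or only the replicate share; inactive = meets neither condition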
Large screens that a line does not name were inactive (follow-up assays come after a bar, where shown).

C[C@@H]1CN([C@@H](C)CO)C(=O)c2cc(C#Cc3ccccc3F)cnc2O[C@H]1CN(C)S(C)(=O)=O	none (no result: C diff HTS)
O=C(C1CCCC1)N1CCCCN2[C@H](CO)[C@H](c3ccc(-c4cccc(F)c4)cc3)[C@@H]2C1	T cruzi growth-1 112 | T cruzi growth-2 113 | T cruzi growth-3 inactive | NIH3T3 tox inactive | 3T3 cytotox 2 66
COc1ccc(NC(=O)Nc2ccc3c(c2)C(=O)N([C@H](C)CO)C[C@@H](C)[C@@H](CN(C)S(=O)(=O)c2ccc(OC)cc2)OCCCC[C@H](C)O3)cc1	none
CO[C@H]1CN(C)C(=O)c2cc(NC(=O)NC(C)C)ccc2OC[C@H](C)N(Cc2ccc(-c3ccccn3)cc2)C[C@H]1C	none (no result: C diff HTS)
CCCNC(=O)N1[C@H](C#N)[C@H](c2ccccc2-c2cccc(C)c2)[C@@H]1CO	none (no result: T cruzi growth-1)
CN(C)CC(=O)N[C@@H]1CC[C@@H](CCn2cc(C3CC3)nn2)O[C@@H]1CO	none (no result: T cruzi growth-1)
C[C@H]1CN([C@@H](C)CO)C(=O)c2cccc(NC(=O)c3ccncc3)c2O[C@H]1CN(C)Cc1ccc(C(=O)Nc2ccccc2N)cc1	none (no result: T cruzi growth-1)
CCc1cnc(N2[C@H](C#N)[C@H](c3ccc(C#Cc4ccccc4F)cc3)[C@H]2CO)s1	T cruzi growth-1 100 | T cruzi growth-2 inactive | T cruzi growth-3 106 | NIH3T3 tox inactive | 3T3 cytotox 2 95
COc1ccccc1NC(=O)N1CCCCN2[C@H](C1)[C@H](c1ccc(-c3cccc(C#N)c3)cc1)[C@@H]2CO	none
Cc1noc(C)c1S(=O)(=O)Nc1ccc2c(c1)C(=O)N([C@@H](C)CO)C[C@@H](C)[C@H](CN(C)C(=O)Nc1ccc(C(F)(F)F)cc1)OCCCC[C@H](C)O2	none
O=C(NCCc1ccccc1)[C@@H]1[C@@H](CO)[C@@H]2Cn3c(cccc3=O)[C@H]1N2C(=O)C1CCC1	T cruzi growth-1 inconclusive | T cruzi growth-2 inactive | T cruzi growth-3 inactive | NIH3T3 tox inactive | 3T3 cytotox 2 inactive
C[C@@H]1CN([C@H](C)CO)S(=O)(=O)c2ccc(C#CCN(C)C)cc2O[C@H]1CN(C)Cc1ccccc1	T cruzi growth-1 107.5 | T cruzi growth-2 97.5 | T cruzi growth-3 inactive | NIH3T3 tox 44.5 | 3T3 cytotox 2 104.2
COc1cccc(NC(=O)N(C)C[C@H]2Oc3cc(C#Cc4ccc(F)cc4)ccc3S(=O)(=O)N([C@@H](C)CO)C[C@@H]2C)c1	T cruzi growth-1 inconclusive | T cruzi growth-2 99 | T cruzi growth-3 108 | NIH3T3 tox inactive | 3T3 cytotox 2 52
O=C(c1ccccc1F)N1CC(=O)N2[C@@H](CO)[C@H](c3ccc(-c4ccc(F)cc4)cc3)[C@@H]2C1	none (no result: T cruzi growth-1)
CC(C)CC#Cc1cnc2c(c1)C(=O)N([C@@H](C)CO)C[C@@H](C)[C@H](CN(C)S(C)(=O)=O)O2	none
COCC#Cc1ccc2c(c1)O[C@@H](CN(C)CC1CCOCC1)[C@H](C)CN([C@H](C)CO)S2(=O)=O	none
CO[C@@H]1CN(C)C(=O)c2ccc(NS(C)(=O)=O)cc2OC[C@H](C)N(CC2CCOCC2)C[C@H]1C	none (no result: C diff HTS)
CCN1[C@@H]2c3ccc(C4=CCCC4)c(=O)n3C[C@@H]2[C@@H](CO)[C@@H]1C(=O)NC1Cc2ccccc2C1	none
C[C@@H]1CCCCO[C@H](CN(C)Cc2ccccc2)[C@@H](C)CN([C@H](C)CO)C(=O)c2cc(NC(=O)NC3CCCCC3)ccc2O1	none
C/C=C/c1ccc2c(c1)O[C@@H](CN(C)C(=O)c1ccccc1)[C@H](C)CN([C@H](C)CO)S2(=O)=O	none (no result: T cruzi growth-1)
CCCNC(=O)N(C)C[C@H]1Oc2ncc(C#Cc3ccccc3F)cc2C(=O)N([C@H](C)CO)C[C@H]1C	none
CCC(=O)N[C@H]1C[C@@H]2O[C@H](CO)CC[C@@H]2O[C@@H]1CCc1ccc(-c2cccc(OC)c2)cc1	none (no result: T cruzi growth-1)
CCCC(=O)Nc1ccc2c(c1)OC[C@H](C)N(Cc1ccc(F)cc1)C[C@@H](C)[C@H](OC)CN(C)C2=O	T cruzi growth-1 inconclusive (no result: C diff HTS)
OC[C@H]1[C@@H](c2ccc(C#CC3(O)CCCC3)cc2)[C@@H]2CN(Cc3cccnc3)CCCCN12	T cruzi growth-1 114.4 | T cruzi growth-2 inactive | T cruzi growth-3 inactive | NIH3T3 tox inactive | 3T3 cytotox 2 inconclusive
CC(=O)N[C@@H]1CC[C@H](CCNC(=O)C2CCC2)O[C@H]1CO	none (no result: T cruzi growth-1)
O=C(c1ccc(F)cc1)N1CCCCN2[C@H](CO)[C@H](c3ccc(-c4ccc(F)cc4)cc3)[C@H]2C1	T cruzi growth-1 107 | T cruzi growth-2 103 | T cruzi growth-3 inactive | NIH3T3 tox inactive | 3T3 cytotox 2 105
C[C@H](CO)N1C[C@H](C)[C@@H](CN(C)Cc2ccc(Oc3ccccc3)cc2)Oc2ccc(NC(=O)CCC(F)(F)F)cc2CC1=O	none
C[C@@H]1CN([C@H](C)CO)C(=O)c2cc(C#Cc3ccccc3)cnc2O[C@@H]1CN(C)S(=O)(=O)c1ccccc1F	none
C[C@@H]1CN([C@H](C)CO)C(=O)c2cc(NC(=O)Nc3ccc(C(F)(F)F)cc3)ccc2O[C@@H](C)CCCCO[C@H]1CN(C)S(=O)(=O)c1ccccc1	T cruzi growth-1 98 | T cruzi growth-2 102 | T cruzi growth-3 109 | NIH3T3 tox inactive | 3T3 cytotox 2 inactive
N#C[C@H]1[C@@H](c2ccc(C#CC3CC3)cc2)[C@H](CO)N1S(=O)(=O)c1ccccc1	T cruzi growth-1 101.3, Pf Dd2 inh -84.6 | T cruzi growth-2 98.1 | T cruzi growth-3 112.7 | NIH3T3 tox inconclusive | 3T3 cytotox 2 53.0
C[C@H]1CCCCO[C@@H](CN(C)C(=O)NC2CCCCC2)[C@@H](C)CN([C@@H](C)CO)C(=O)c2cc(NS(=O)(=O)c3ccccc3)ccc2O1	T cruzi growth-1 102.5 | T cruzi growth-2 inactive | T cruzi growth-3 inactive | NIH3T3 tox inactive | 3T3 cytotox 2 inactive
C[C@H](CO)N1C[C@H](C)[C@H](CN(C)C(=O)Nc2ccc(C(F)(F)F)cc2)OCCCC[C@H](C)Oc2ccc(NS(C)(=O)=O)cc2C1=O	T cruzi growth-1 108 | T cruzi growth-2 107 | T cruzi growth-3 inactive | NIH3T3 tox inactive | 3T3 cytotox 2 inactive
COc1ccc(CN(C)C[C@H]2Oc3ccc(NS(C)(=O)=O)cc3C(=O)N([C@@H](C)CO)C[C@H]2C)cc1	none (no result: T cruzi growth-1)
CCCNC(=O)C[C@H]1CC[C@@H]2[C@H](COC[C@@H](O)CN2C(=O)C2CCOCC2)O1	none (no result: C diff HTS)

Screens: PubChem BioAssay, Broad Institute
